Measured values from PubChem BioAssay (NCATS).
Where “and” joins values, the source holds several entries; their conditions need not be identical. Equal entries are not always repeated. Results filed as inconclusive are left out. Values without a mark were called inactive. Calls follow the shape of the dose curve; as a rule, active = well fitted activation curve with a large enough effect; inconclusive = small, poorly fitted or top-dose-only effect; inactive = no such curve, though single readings can be large or run the other way.

The compounds below were run against Cellular tumor antigen p53 (Homo sapiens) (UniProt P04637) (assay: Primary qHTS for small molecule compounds that upregulate eGFP-tagged delta133p53alpha (in N-terminal) cells. (AID 2060322;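 also: series mostly up to about 56 µM; 0% = DMSO vehicle and 100% = reference activator; nearly all actives have a fitted effect of over 75% in size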)). Details: NCI-H358 eGFP-delta133p53alpha fluorescence, 24 h; activation: stronger effect = higher value.
Method in brief: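 NCI-H358 cells pre-induced 24 h with 10 ng/ml doxycycline to express N-terminal eGFP-delta133p53alpha, then dosed 24 h at 37C without doxycycline; fixed, Hoechst-stained, GFP intensity by laser scanning cytometry, normalized to DMSO (0%) and 57.5 uM 5-azacytidine (100%).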

Sequence of Cellular tumor antigen p53 (Homo sapiens) (P04637 whole entry, looked up): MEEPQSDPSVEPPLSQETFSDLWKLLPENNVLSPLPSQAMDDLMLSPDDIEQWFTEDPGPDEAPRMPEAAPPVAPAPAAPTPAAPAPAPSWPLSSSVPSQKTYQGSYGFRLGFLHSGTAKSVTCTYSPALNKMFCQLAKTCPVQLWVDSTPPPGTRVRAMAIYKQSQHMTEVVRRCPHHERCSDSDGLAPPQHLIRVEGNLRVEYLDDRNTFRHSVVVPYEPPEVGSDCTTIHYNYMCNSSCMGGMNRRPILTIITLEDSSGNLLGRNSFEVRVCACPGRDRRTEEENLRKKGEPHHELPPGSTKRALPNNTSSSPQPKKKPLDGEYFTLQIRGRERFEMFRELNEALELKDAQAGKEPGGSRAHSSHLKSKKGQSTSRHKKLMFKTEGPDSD

Compound | activation
O=P1(N(CCCl)CCCl)NCCCO1 (centres undefined) | -25.4% and -10.4% and -10.6%
O=c1[nH]c2ccccc2n1CCCN1CCC(n2c(=O)[nH]c3cc(Cl)ccc32)CC1 | 22.2% and -21.7%
NC1CC1c1ccccc1 (centres undefined) | -3.62% and 6.08%
NC(=O)c1cc(N2CC2)c([N+](=O)[O-])cc1[N+](=O)[O-] | -14.9%
C[C@]12Cc3cn4c(nc3C=C1CCC1C2CC[C@@]2(C)[C@H]1CC[C@@]2(O)C#N)nc1ccccc14 (some centres undefined) | -9.64%
CCOC(=O)c1ncn2c1[C@@H]1CCCN1C(=O)c1cc(OC)ccc1-2 | 2.15%
Cc1cc([C@@H]2CCCN2C)on1 | 4.82%
CC(C)NP(=O)(NC(C)C)OP(=O)(NC(C)C)NC(C)C | -39%
O=C1C=CC(=O)C=C1 | 48.4%
CNCCc1ccc(O)c(O)c1 | -26.5%
CN(N=O)c1cc(O)ccc1O | -33.2%
CC(C)c1cccc(C(C)C)c1O | 0.683% and -5.08% and -18.8%
NCCc1c[nH]c2ccc(C(N)=O)cc12 | -19.7%
O=C(O)Cc1cnc[nH]1 | -6.89%
CC(C)=CCOc1c2occc2cc2ccc(=O)oc12 | -10.9% and -24.3%
c1ccc2c(N3CCNCC3)cccc2c1 | -14.7%
C[N+](C)(C)CC#CCN1CCCC1=O | -31.7%
CCCN1CCc2cc(O)cc3c2[C@H]1Cc1ccc(O)c(O)c1-3 | 23.3%
O=[N+]([O-])c1ccc2nc(N3CCNCC3)ccc2c1 | -42.9%
C[N+]1(C)CCN(c2ccccc2)CC1 | -0.912%

Compound | activation
CC(=O)c1c(O)c(C)c(O)c(Cc2c(O)c3c(c(C(=O)/C=C/c4ccccc4)c2O)OC(C)(C)C=C3)c1O | -54.1%
CCCN1CCO[C@@H]2c3cc(O)ccc3OC[C@H]21 | -9.95%
O=S1(=O)N(CCN2CC=C(c3c[nH]c4cc(F)ccc34)CC2)c2cccc3c2N1CCC3 | 24.1%
CN1CC[C@@]2(C)c3cc(O)ccc3N(C)C12 (some centres undefined) | -31.1%
COc1ccc(C(=O)N2CCCC2=O)cc1 | 27.7% and -18.6% and -9.06%
C[N+]1(C)C2CCC1CC(OC(=O)c1c[nH]c3ccccc13)C2 (centres undefined) | -13.4%
O=[N+]([O-])c1cc(O)c(O)c([N+](=O)[O-])c1 | -0.323%
CN1CC[C@@]2(C)c3cc(OC(=O)Nc4ccccc4)ccc3N(C)[C@@H]12 | 26.7%
NCCc1ccc(O)cc1 | 0.565% and 11.2%
Cn1c(CCCC(=O)O)nc2cc(N(CCCl)CCCl)ccc21 | 27.7% and 5.11% and -16.6%
Cc1cccc(C)c1NC(=O)CN1CCCC1=O | -17.7% and -15.1% and -5.58%
CNCC(O)c1ccc(O)cc1 (centres undefined) | -9.6% and -1.8% and -6.7%
NCC1(CC(=O)O)CCCCC1 | -0.945% and -3.35% and 5.99%
Nc1cc2c(ncn2CCOCP(=O)(O)O)c(=O)[nH]1 | -41.7%
Cc1ncc(CNC(=O)N(CCCl)N=O)c(N)n1 | 6.21% and -40.8%
[Cl-].[Cl][Pt].[NH2-].[NH2-].c1ccncc1 | -12%
CN(C(=O)Cc1ccc(Cl)c(Cl)c1)C(CN1CCCC1)c1cccc(OCC(=O)O)c1 (centres undefined) | -43.2%
O=C(O)c1nn(Cc2ccc(Cl)cc2Cl)c2ccccc12 | 21.3% and 19.8% and -21.2%
c1ccc2c(c1)OCC(C1=NCCN1)O2 (centres undefined) | -26.9%
